Hit rate of the full screen: of about 5,500 compounds, about 2,000 (36%) were called active. Roughly 18% stayed inconclusive and do not appear here. Cut-off read from the data, not from the text of the source: active = normalized growth mostly below about 0.91 (no sharp cut-off); inconclusive = no clear call, values can overlap the other calls; inactive = mostly above about 0.92. The list shows a part of the results.
Assay: chemical genetic growth profiling, strain panel (AID 1159580);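 note: tested at 20 µM; growth read once vehicle control cultures reached saturation at 30 °C; 1 = growth at the plate median or of vehicle wells; lower values mean less growth of the strain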
Conditions: S. cerevisiae deletion strains, growth OD
[1] = locus YAR019C, strain CDC15, hits give low values
[2] = locus YBL105C, strain PKC1, hits give low values
[3] = locus YBR135W, strain CKS1, hits give low values
[4] = locus YBR136W, strain MEC1, hits give low values
[5] = locus YBR160W, strain CDC28, hits give low values
[6] = locus YDL017W, strain CDC7, hits give low values
[7] = locus YDL028C, strain MPS1, hits give low values
[8] = locus YDL101C, strain DUN1, hits give low values
[9] = locus YDL108W, strain KIN28, hits give low values
[10] = locus YDL132W, strain cdc53, hits give low values
[11] = locus YDL214C, strain PRR2, hits give low values
[12] = locus YDR052C, strain DBF4, hits give low values
[13] = locus YDR054C, strain cdc34, hits give low values
[14] = locus YDR226W, strain ADK1, hits give low values
[15] = locus YDR477W, strain SNF1, hits give low values
[16] = locus YER123W, strain YCK3, hits give low values
[17] = locus YER133W, strain GLC7, hits give low values
[18] = locus YFL009W, strain cdc4, hits give low values
[19] = locus YFL029C, strain CAK1, hits give low values
[20] = locus YFR003C, strain YPI1, hits give low values
[21] = locus YFR019W, strain FAB1, hits give low values
[22] = locus YFR028C, strain CDC14, hits give low values
[23] = locus YGR040W, strain KSS1, hits give low values
[24] = locus YGR052W, strain FMP48, hits give low values
[25] = locus YGR092W, strain DBF2, hits give low values
[26] = locus YHR030C, strain SLT2, hits give low values
[27] = locus YHR079C, strain IRE1, hits give low values
[28] = locus YHR082C, strain KSP1, hits give low values
[29] = locus YHR205W, strain SCH9, hits give low values
[30] = locus YIL147C, strain SLN1, hits give low values
[31] = locus YJL095W, strain BCK1, hits give low values
[32] = locus YJL128C, strain PBS2, hits give low values
[33] = locus YJL157C, strain FAR1, hits give low values
[34] = locus YJR016C, strain ILV3, hits give low values
[35] = locus YJR066W, strain TOR1 (second series), hits give low values
[36] = locus YJR066W, strain TOR1, hits give low values
[37] = locus YKL048C, strain ELM1, hits give low values
[38] = locus YKL067W, strain YNK1, hits give low values
[39] = locus YKL101W, strain HSL1, hits give low values
[40] = locus YKL193C, strain SDS22, hits give low values
[41] = locus YKL203C, strain TOR2, hits give low values
[42] = locus YLR113W, strain HOG1, hits give low values
[43] = locus YLR133W, strain CKI1, hits give low values
[44] = locus YLR403W, strain SFP1, hits give low values
[45] = locus YML070W, strain DAK1, hits give low values
[46] = locus YMR001C, strain CDC5, hits give low values
[47] = locus YMR205C, strain PFK2 (second series), hits give low values
[48] = locus YMR277W, strain FCP1, hits give low values
[49] = locus YNL006W, strain LST8, hits give low values
[50] = locus YNL020C, strain ARK1, hits give low values
[51] = locus YNL161W, strain CBK1, hits give low values
[52] = locus YNL183C, strain NPR1, hits give low values
[53] = locus YNL207W, strain RIO2, hits give low values
[54] = locus YNL222W, strain SSU72, hits give low values
[55] = locus YNL307C, strain MCK1 (second series), hits give low values
[56] = locus YOL078W, strain AVO1, hits give low values
[57] = locus YOL136C, strain PFK27, hits give low values
[58] = locus YOR061W, strain CKA2, hits give low values
[59] = locus YOR119C, strain RIO1, hits give low values
[60] = locus YOR231W, strain MKK1, hits give low values
[61] = locus YOR329C, strain SCD5, hits give low values
[62] = locus YPL031C, strain PHO85, hits give low values
[63] = locus YPL153C, strain RAD53, hits give low values
[64] = locus YPL204W, strain HRR25, hits give low values
[65] = locus YPL209C, strain IPL1, hits give low values
[66] = locus YPL256C, strain CLN2, hits give low values
[67] = locus YPR025C, strain CCL1, hits give low values
[68] = locus YPR106W, strain ISR1, hits give low values
[69] = locus YPR111W, strain DBF20, hits give low values
[70] = strain NNK1, hits give low values
[71] = strain TSCII, hits give low values

Measured: normalized growth

CC(=O)c1ccc(Cl)c(N=Cc2cc(Br)cc(Br)c2O)c1
active: [1] 0.107 | [2] 0.0938 | [3] 0.0994 | [4] 0.112 | [5] 0.127 | [6] 0.104 | [7] 0.12 | [8] 0.118 | [9] 0.127 | [10] 0.402 | [11] 0.106 | [12] 0.303 | [13] 0.166 | [14] 0.621 | [15] 0.109 | [16] 0.115 | [17] 0.105 | [18] 0.0929 | [19] 0.0974 | [20] 0.0995 | [21] 0.0995 | [22] 0.102 | [23] 0.103 | [24] 0.128 | [25] 0.102 | [26] 0.141 | [27] 0.124 | [28] 0.134 | [29] 0.00344 | [30] 0.104 | [31] 0.141 | [32] 0.0977 | [33] 0.0879 | [34] 0.0892 | [35] 0.091 | [36] 0.12 | [37] 0.114 | [38] 0.0955 | [39] 0.112 | [40] 0.0908 | [41] 0.113 | [42] 0.161 | [43] 0.0941 | [44] -0.00302 | [45] 0.099 | [46] 0.0969 | [47] 0.0844 | [48] 0.0941 | [49] 0.0893 | [50] 0.103 | [51] 0.0859 | [52] 0.119 | [53] 0.0975 | [54] 0.0926 | [55] 0.103 | [56] 0.0827 | [57] 0.102 | [58] 0.0946 | [59] 0.102 | [60] 0.119 | [61] 0.0861 | [62] 0.105 | [63] 0.0925 | [64] 0.0963 | [65] 0.0856 | [66] 0.144 | [67] 0.0958 | [68] 0.0925 | [69] 0.106 | [70] 0.102 | [71] 0.102

CC(=O)c1ccc(Cl)c(N=Cc2cc(Cl)cc(Cl)c2O)c1
active: [11] 0.303 | [15] 0.289 | [16] 0.151 | [17] 0.354 | [21] 0.222 | [23] 0.339 | [24] 0.253 | [25] 0.139 | [26] 0.159 | [27] 0.148 | [28] 0.227 | [29] 0.199 | [31] 0.139 | [33] 0.23 | [35] 0.341 | [36] 0.175 | [37] 0.441 | [38] 0.227 | [39] 0.308 | [41] 0.399 | [42] 0.192 | [43] 0.274 | [44] 0.186 | [45] 0.184 | [47] 0.304 | [50] 0.247 | [52] 0.246 | [55] 0.209 | [57] 0.197 | [58] 0.198 | [59] 0.32 | [60] 0.123 | [62] 0.269 | [63] 0.197 | [64] 0.247 | [66] 0.197
inactive: [1] 0.94 | [2] 0.948 | [3] 0.953 | [4] 0.941 | [5] 0.937 | [6] 0.944 | [7] 0.91 | [8] 0.932 | [9] 0.935 | [10] 0.958 | [12] 0.963 | [14] 0.948 | [18] 0.928 | [19] 0.934 | [20] 0.933 | [22] 0.939 | [30] 0.926 | [32] 0.9 | [34] 0.967 | [40] 0.941 | [46] 0.936 | [48] 0.92 | [49] 0.947 | [51] 0.955 | [53] 0.947 | [54] 0.923 | [56] 0.926 | [61] 0.953 | [65] 0.95 | [67] 0.959 | [68] 0.952 | [69] 0.931 | [70] 0.948 | [71] 0.905

CCOC(=O)c1ccc(Cl)c(N=Cc2cc(Cl)cc(Cl)c2O)c1
active: [11] 0.544 | [15] 0.533 | [16] 0.319 | [17] 0.567 | [21] 0.472 | [23] 0.591 | [24] 0.511 | [25] 0.197 | [26] 0.238 | [27] 0.238 | [28] 0.501 | [29] 0.468 | [31] 0.298 | [33] 0.401 | [36] 0.37 | [37] 0.636 | [38] 0.527 | [39] 0.608 | [41] 0.594 | [42] 0.377 | [43] 0.432 | [44] 0.364 | [45] 0.389 | [47] 0.507 | [50] 0.404 | [52] 0.413 | [55] 0.381 | [57] 0.322 | [58] 0.326 | [59] 0.569 | [60] 0.301 | [62] 0.528 | [63] 0.421 | [64] 0.421 | [66] 0.317
inactive: [1] 0.955 | [2] 0.967 | [3] 0.943 | [4] 0.956 | [5] 0.948 | [6] 0.95 | [7] 0.946 | [8] 0.974 | [9] 0.953 | [10] 0.951 | [12] 0.959 | [13] 0.957 | [14] 0.969 | [18] 0.949 | [19] 0.951 | [20] 0.946 | [22] 0.969 | [30] 0.946 | [32] 0.964 | [34] 0.956 | [35] 0.622 | [40] 0.95 | [46] 0.955 | [48] 0.954 | [49] 0.951 | [51] 0.951 | [53] 0.956 | [54] 0.951 | [56] 0.956 | [61] 0.958 | [65] 0.954 | [67] 0.947 | [68] 0.961 | [69] 0.958 | [70] 0.957 | [71] 0.957

Source: PubChem BioAssay AID1159580 (chemical genetic matrix, 2015)
